# Test results reported in PubChem BioAssay (NCATS).
# Inconclusive results are not listed. A call without a number means that no potency is given here. Unmarked numbers belong to inactive results. Calls of active or inactive are those of the source. The call rests on the fitted dose curve; in most records, active means well fitted curve in the direction sought with a large enough effect; inconclusive means small, poorly fitted or top-dose-only effect, or another doubt; inactive means no such curve, though single readings can be large; an effect the other way counts as inactive or inconclusive.
# Legend:
# [1] = biological target: Rap guanine nucleotide exchange factor 3 (Homo sapiens) (UniProt O95398); assay: Confirmatory qHTS for agonist of cAMP-regulated guanine nucleotide exchange factor 3 (EPAC1) (AID 1645881);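 further: EPAC1 catalysed release of BODIPY-GDP from Rap1B seen as fluorescence loss; nearly all actives have a fitted effect of over 75% in size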
# [2] = biological target: Rap guanine nucleotide exchange factor 4 (Homo sapiens) (UniProt Q8WZA2); assay: Confirmatory qHTS for agonist of cAMP-regulated guanine nucleotide exchange factor 4 (EPAC2) (AID 1645884);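 further: nucleotide exchange releases bodipy-GDP from Rap1 and this lowers its fluorescence; nearly all actives have a fitted effect of over 65% in size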
# [3] = biological target: Rap guanine nucleotide exchange factor 4 (Homo sapiens) (UniProt Q8WZA2); assay: Confirmatory qHTS for antagonist of cAMP-regulated guanine nucleotide exchange factor 4 (EPAC2) (AID 1645885); further: nearly all actives have a fitted effect of over 25% in size; further: potency means the concentration at half of the fitted maximal effect
# [4] = biological target: Rap guanine nucleotide exchange factor 3 (Homo sapiens) (UniProt O95398); assay: Counterscreen qHTS for antagonist of cAMP-regulated guanine nucleotide exchange factor 3 (EPAC1) (AID 1645888); further: potency means the concentration at half of the fitted maximal effect;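 on activity change, negative = inhibition: fluorescence loss as bound BODIPY-GDP is released from Rap1B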
# How it was run: (§1)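 Measured: fluorescence of BODIPY-GDP bound to Rap1B, which falls as exchange proceeds. Conditions include 50 uM competing GDP, 5 and 30 min reads, and a later cAMP challenge for antagonist detection.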
# [5] = biological target: Rap guanine nucleotide exchange factor 3 (Homo sapiens) (UniProt O95398); assay: Counterscreen qHTS for agonist of cAMP-regulated guanine nucleotide exchange factor 3 (EPAC1) (AID 1645889); further: nearly all actives have a fitted effect of over 40% in size
# How it was run: as §1
# Sequence of Rap guanine nucleotide exchange factor 4 (Homo sapiens) (Q8WZA2 whole entry, looked up): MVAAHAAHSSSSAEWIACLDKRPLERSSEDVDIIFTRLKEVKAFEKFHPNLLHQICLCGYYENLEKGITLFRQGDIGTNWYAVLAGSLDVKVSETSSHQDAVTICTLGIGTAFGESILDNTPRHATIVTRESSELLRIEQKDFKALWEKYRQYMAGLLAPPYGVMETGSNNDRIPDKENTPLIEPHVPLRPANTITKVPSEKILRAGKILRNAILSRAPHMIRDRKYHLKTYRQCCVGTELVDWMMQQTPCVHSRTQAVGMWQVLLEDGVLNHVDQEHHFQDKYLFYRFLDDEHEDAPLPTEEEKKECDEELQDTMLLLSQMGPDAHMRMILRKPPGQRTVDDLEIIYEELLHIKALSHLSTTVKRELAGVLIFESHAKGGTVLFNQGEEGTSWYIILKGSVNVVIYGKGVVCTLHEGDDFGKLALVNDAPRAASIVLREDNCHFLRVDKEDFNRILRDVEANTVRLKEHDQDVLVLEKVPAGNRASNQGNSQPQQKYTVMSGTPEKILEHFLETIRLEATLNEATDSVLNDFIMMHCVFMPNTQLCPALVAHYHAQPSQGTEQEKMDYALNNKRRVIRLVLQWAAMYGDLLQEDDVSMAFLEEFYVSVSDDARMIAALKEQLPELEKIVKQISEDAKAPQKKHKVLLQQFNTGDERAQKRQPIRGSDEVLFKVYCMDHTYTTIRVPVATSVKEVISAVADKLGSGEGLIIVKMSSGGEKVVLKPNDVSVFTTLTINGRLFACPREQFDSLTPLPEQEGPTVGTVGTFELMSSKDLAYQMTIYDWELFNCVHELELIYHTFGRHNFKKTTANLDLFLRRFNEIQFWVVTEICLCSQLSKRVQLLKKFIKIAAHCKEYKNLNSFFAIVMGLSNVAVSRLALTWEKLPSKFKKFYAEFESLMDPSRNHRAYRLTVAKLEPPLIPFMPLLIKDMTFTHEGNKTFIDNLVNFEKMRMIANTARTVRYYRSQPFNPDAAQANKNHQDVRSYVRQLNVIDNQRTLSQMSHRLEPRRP
# Sequence of Rap guanine nucleotide exchange factor 3 (Homo sapiens) (O95398 whole entry, looked up): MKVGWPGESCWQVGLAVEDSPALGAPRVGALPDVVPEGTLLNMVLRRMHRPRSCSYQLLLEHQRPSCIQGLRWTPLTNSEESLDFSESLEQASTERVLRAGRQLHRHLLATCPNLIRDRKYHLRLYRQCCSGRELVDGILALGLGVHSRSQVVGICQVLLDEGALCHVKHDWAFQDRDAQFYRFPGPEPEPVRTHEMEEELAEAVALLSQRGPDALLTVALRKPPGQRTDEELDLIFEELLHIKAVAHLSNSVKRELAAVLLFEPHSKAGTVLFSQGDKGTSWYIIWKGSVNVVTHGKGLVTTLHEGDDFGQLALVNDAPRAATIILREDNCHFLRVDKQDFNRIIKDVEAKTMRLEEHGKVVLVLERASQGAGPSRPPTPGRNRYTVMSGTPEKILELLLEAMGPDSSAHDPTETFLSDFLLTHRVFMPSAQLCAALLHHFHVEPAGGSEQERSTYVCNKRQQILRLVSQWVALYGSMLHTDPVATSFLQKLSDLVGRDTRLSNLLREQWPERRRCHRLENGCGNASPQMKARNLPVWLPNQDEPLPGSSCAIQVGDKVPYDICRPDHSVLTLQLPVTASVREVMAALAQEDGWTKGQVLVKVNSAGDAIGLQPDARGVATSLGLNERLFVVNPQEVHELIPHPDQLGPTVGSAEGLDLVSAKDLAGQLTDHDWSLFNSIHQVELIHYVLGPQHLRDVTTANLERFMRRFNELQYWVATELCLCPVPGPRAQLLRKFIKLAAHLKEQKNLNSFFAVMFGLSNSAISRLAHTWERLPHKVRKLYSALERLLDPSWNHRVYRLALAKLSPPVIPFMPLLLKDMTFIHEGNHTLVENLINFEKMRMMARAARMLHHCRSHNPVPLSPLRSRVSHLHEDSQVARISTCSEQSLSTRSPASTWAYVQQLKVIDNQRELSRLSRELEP
smiles,measurement,setting,value
COc1ccc(C2C=C(c3ccc(Br)cc3)Nc3nnnn32)c(OC)c1 (stereo not drawn),Potency,[1],inactive
same,Potency,[2],inactive
same,Potency,[3],inactive
same,Potency,[4],inactive
Cc1ccc(N=Cc2c(O)c3ccccc3n(C)c2=O)cc1,Potency,[1],inactive
same,Potency,[2],inactive
same,Potency,[3],inactive
same,Potency,[4],inactive
CCOc1cc(CNc2ccc(O)cc2)cc(Cl)c1OCc1ccccc1,Potency,[1],inactive
same,Potency,[2],inactive
same,Potency,[3],inactive
same,Potency,[4],inactive
CCC(=O)NC(c1ccc(OC)cc1)c1c(O)ccc2ccccc12 (stereo not drawn),Potency,[1],inactive
same,Potency,[2],inactive
same,Potency,[3],inactive
same,Potency,[4],inactive
CC(=Cc1ccccc1)C=C1SC(=S)N(CCCC(=O)Nc2ccc(C(=O)O)cc2)C1=O,Potency,[1],inactive
same,Potency,[2],inactive
same,Potency,[3],inactive
same,Potency,[4],inactive
COc1ccc(CC(=O)NCc2ccc3c(c2)CCN3C(=O)c2ccc(Cl)cc2)cc1OC,Potency,[1],inactive
same,Potency,[2],inactive
same,Potency,[3],inactive
same,Potency,[4],inactive
O=C(/C=C/c1ccc(-c2ccccc2[N+](=O)[O-])o1)c1ccco1,Potency,[1],inactive
same,activation,[2],"7.95% [at 17.1 µM, percent relative to cAMP agonist control]"
same,Potency,[3],inactive
same,"activity change, negative = inhibition",[4],9.73% [at 30.8 µM]
COc1cc(-c2cc(OC)c3c(C)oc(C)c3c(=O)c2)ccc1OC(=O)c1ccccc1F,Potency,[1],inactive
same,Potency,[2],inactive
same,outcome,[3],inactive [at 12.7 µM]
same,Potency,[4],inactive
O=C(CSc1nc(O)cc(=O)n1-c1ccccc1)Nc1nc2ccccc2s1,Potency,[1],inactive
same,Potency,[2],inactive
same,Potency,[3],inactive
same,Potency,[4],inactive
COc1ccc2ccc(C(C)(C(C)=O)C(=O)OC(C)C)cc2c1 (stereo not drawn),Potency,[1],inactive
same,activation,[2],"5.56% [at 17.1 µM, percent relative to cAMP agonist control]"
same,Potency,[3],inactive
same,"activity change, negative = inhibition",[4],-29.5% [at 30.8 µM]
Cc1ccc(NC(=O)CN2C(=O)S/C(=C\c3cccn3-c3cccc(C(=O)O)c3)C2=O)cc1C,Potency,[1],inactive
same,activation,[2],"3.81% [at 17.1 µM, percent relative to cAMP agonist control]"
same,Potency,[3],0.019 µM (active)
same,"activity change, negative = inhibition",[4],-10.4% [at 30.8 µM]
CCc1nc2c(OCc3ccc(OC(F)F)cc3)cccn2c1N(C)C(=O)c1cccs1,Potency,[1],inactive
same,Potency,[2],inactive
same,Potency,[3],inactive
same,Potency,[4],inactive
Cc1cccc([C@H]2[C@@H]3C=CCC[C@@H]3C(=O)N2Cc2ccccc2)c1,Potency,[1],inactive
same,Potency,[2],inactive
same,Potency,[3],42.6 µM (active)
same,Potency,[4],inactive
CCOC(=O)c1ccc2ncc(C(=O)OCC)c(Nc3ccc(C)c(Br)c3)c2c1,Potency,[1],inactive
same,Potency,[2],inactive
same,outcome,[3],inactive [at 12.7 µM]
same,Potency,[4],inactive
CCOC(=O)c1cc2c(=O)n3ccccc3nc2n(Cc2ccco2)c1=NC(=O)c1c(F)cccc1Cl,Potency,[1],inactive
same,Potency,[2],inactive
same,Potency,[3],inactive
same,Potency,[4],inactive
COc1ccc(Nc2cc(C(=O)NCCCN3CCN(c4ccccc4F)CC3)c3ccccc3n2)c(OC)c1,Potency,[1],inactive
same,Potency,[2],inactive
same,Potency,[3],inactive
same,Potency,[4],inactive
CCc1nc(Oc2cccc(F)c2)c2oc3ccccc3c2n1,Potency,[1],inactive
same,Potency,[2],inactive
same,Potency,[3],inactive
same,Potency,[4],inactive
CCc1ccc(C(c2ccccc2)c2c(C)[nH]c3ccccc23)s1 (stereo not drawn),Potency,[1],inactive
same,Potency,[2],inactive
same,Potency,[3],inactive
same,Potency,[4],inactive
CCCN(CC(=O)Nc1ccccc1OC)C(=O)c1cccc(S(=O)(=O)Nc2ccc(OC)cc2)c1,Potency,[1],inactive
same,Potency,[2],inactive
same,Potency,[3],inactive
same,Potency,[4],inactive
Cc1ccc(C(NC(=O)C2CCN(Cc3ccc(Cl)c(Cl)c3)CC2)c2ccccn2)cc1 (stereo not drawn),Potency,[1],inactive
same,Potency,[2],inactive
same,Potency,[3],inactive
same,Potency,[4],inactive
O=C1C=C(Nc2cccc3cccnc23)c2ccccc2C1=O,Potency,[1],inactive
same,Potency,[2],inactive
same,Potency,[3],inactive
same,Potency,[4],inactive
CC1=NN(c2ccccc2)C(=O)C1C(=O)c1cc([N+](=O)[O-])cc([N+](=O)[O-])c1 (stereo not drawn),Potency,[1],inactive
same,Potency,[2],inactive
same,Potency,[3],inactive
same,Potency,[4],inactive
CC(C)Nc1nc(NC(C)C)nc(OCCOC(=O)c2ccccc2)n1,Potency,[1],inactive
same,Potency,[2],inactive
same,Potency,[3],inactive
same,Potency,[4],inactive
Cc1ccc(C(=O)Nc2cccc(-c3ccc(N4CCOCC4)nn3)c2)cc1C,Potency,[1],inactive
same,Potency,[2],inactive
same,Potency,[3],inactive
same,Potency,[4],inactive
Cc1[nH]n(-c2ccccc2)c(=O)c1C=Nc1ccc(S(=O)(=O)N=C(N)N)cc1,Potency,[1],inactive
same,Potency,[2],inactive
same,Potency,[3],inactive
same,Potency,[4],inactive
CCOc1cc(CNCCSc2nnnn2C)ccc1OCc1ccc(Cl)cc1Cl,Potency,[1],inactive
same,Potency,[2],inactive
same,Potency,[3],4.26 µM (active)
same,Potency,[4],63.1 µM (active)
O=C1CSC(c2cccc(Cl)c2Cl)N1c1ccccn1 (stereo not drawn),Potency,[1],inactive
same,activation,[2],"6.45% [at 17.1 µM, percent relative to cAMP agonist control]"
same,Potency,[3],inactive
same,"activity change, negative = inhibition",[4],-6.53% [at 30.8 µM]
CCOc1cc(-c2ccc(OC(=O)c3ccccc3)c(OC)c2)cc(=O)c2c(C)oc(C)c12,Potency,[1],inactive
same,Potency,[2],inactive
same,outcome,[3],inactive [at 12.7 µM]
same,Potency,[4],inactive
Cc1ccc(-c2nc(-c3cc4cccc(OCc5ccc(F)cc5)c4oc3=O)no2)cc1,Potency,[1],inactive
same,Potency,[2],inactive
same,Potency,[3],inactive
same,Potency,[4],inactive
ON=C(c1ccccc1)c1ccc2c3c(cccc13)CC2,Potency,[1],inactive
same,Potency,[2],inactive
same,Potency,[3],inactive
same,Potency,[4],inactive
CS/C(=C\C(=O)c1ccco1)Nc1ccccc1Cl,Potency,[1],inactive
same,Potency,[2],inactive
same,Potency,[3],inactive
same,Potency,[4],inactive
Oc1c(Br)cc(Br)cc1CNc1cccc2cccnc12,Potency,[1],inactive
same,Potency,[2],inactive
same,Potency,[3],26.9 µM (active)
same,Potency,[4],inactive
COc1ccccc1-c1nnc(SCC(=O)c2ccc(C3CCCCC3)cc2)n1Cc1ccco1,Potency,[1],inactive
same,Potency,[2],inactive
same,Potency,[3],inactive
same,Potency,[4],inactive
CCCS(=O)(=O)c1c(S(=O)(=O)CCC)c2cnccn2c1C(=O)c1ccc(CC)cc1,Potency,[1],inactive
same,activation,[2],"12.5% [at 17.1 µM, percent relative to cAMP agonist control]"
same,Potency,[3],inactive
same,"activity change, negative = inhibition",[4],-2.89% [at 30.8 µM]
Cc1ccccc1NC(=O)c1sc2nc(-c3cc4ccccc4oc3=O)[nH]c(=O)c2c1C,Potency,[1],inactive
same,Potency,[2],inactive
same,outcome,[3],inactive; activator; fitted 0.8492 uM [at 12.7 µM]
same,Potency,[4],inactive
Cc1ccc(-c2nc3c(c(=O)[nH]c(=O)n3Cc3ccccc3)n2C)o1,Potency,[1],inactive
same,Potency,[2],inactive
same,Potency,[3],inactive
same,Potency,[4],inactive
CCCOc1ccc(/C=C2/C(=O)ON=C2C)cc1Cl,Potency,[1],inactive
same,Potency,[2],inactive
same,Potency,[3],inactive
same,Potency,[4],inactive
Cc1ccc(C(C[N+](=O)[O-])c2c(-c3ccccc3O)[nH][nH]c2=O)cc1 (stereo not drawn),Potency,[1],inactive
same,activation,[2],"3.05% [at 17.1 µM, percent relative to cAMP agonist control]"
same,Potency,[3],3.38 µM (active)
same,"activity change, negative = inhibition",[4],-0.345% [at 30.8 µM]
COc1ccc(NC(=O)CSc2sc3c(O)cc(=O)[nH]c3c2C#N)c(OC)c1,Potency,[1],inactive
same,activation,[2],"3.92% [at 17.1 µM, percent relative to cAMP agonist control]"
same,Potency,[3],inactive
same,"activity change, negative = inhibition",[4],-13.9% [at 30.8 µM]
COc1ccc(OC)c(NC(=O)CSc2nc(O)cc(=O)n2CC(C)C)c1,Potency,[1],inactive
same,Potency,[2],inactive
same,Potency,[3],inactive
same,Potency,[4],inactive
CCN(CCCNC(=O)c1cc2cc3ccc(OC)cc3nc2s1)c1cccc(C)c1,Potency,[1],inactive
same,Potency,[2],inactive
same,Potency,[3],inactive
same,Potency,[4],inactive
CC[C@@H]1CC=C[C@H]2[C@H]1C(=O)N(Cc1ccccc1)[C@H]2c1ccc(OC)c(Cl)c1,Potency,[1],inactive
same,Potency,[2],inactive
same,Potency,[3],inactive
same,Potency,[4],inactive
O=C(COC(=O)[C@@H]1CC(O)CN1S(=O)(=O)c1ccc(Cl)c(Cl)c1)NC(=O)NCc1ccccc1 (stereo partly drawn),Potency,[1],inactive
same,Potency,[2],inactive
same,Potency,[3],inactive
same,Potency,[4],inactive
same,Potency,[5],inactive
COc1ccc(O)c(/C=N/NC(=O)c2ccc(N3CCCC3=O)cc2)c1,Potency,[1],inactive
same,Potency,[2],inactive
same,Potency,[3],inactive
same,Potency,[4],inactive
same,Potency,[5],inactive
C=CCc1ccccc1OCCSc1nc(-c2ccccc2F)nc2cc(=O)[nH]n12,Potency,[1],inactive
same,Potency,[2],inactive
same,Potency,[3],inactive
same,Potency,[4],inactive
same,Potency,[5],inactive
COc1cc(/C=C2/NC(=O)NC2=O)cc(Br)c1OCc1ccc(C(=O)O)cc1,Potency,[1],inactive
same,activation,[2],"-3.55% [at 17.1 µM, percent relative to cAMP agonist control]"
same,Potency,[3],inactive
same,"activity change, negative = inhibition",[4],-4.68% [at 30.8 µM]
same,activation,[5],11.1% [at 30.8 µM]
COCCNc1nc(Oc2ccccc2)c2sccc2n1,Potency,[1],inactive
same,Potency,[2],inactive
same,Potency,[3],inactive
same,Potency,[4],inactive
same,Potency,[5],inactive
Cc1c(N=Cc2cc(Br)cc(Br)c2O)cccc1C(=O)O,Potency,[1],inactive
same,activation,[2],"-1.44% [at 17.1 µM, percent relative to cAMP agonist control]"
same,Potency,[3],inactive
same,"activity change, negative = inhibition",[4],-0.566% [at 30.8 µM]
same,activation,[5],3.4% [at 30.8 µM]
CCCCNC(=O)COC(=O)c1c2c(nc3ccccc13)CCC2,Potency,[1],inactive
same,Potency,[2],inactive
same,Potency,[3],inactive
same,Potency,[4],inactive
same,Potency,[5],inactive
OC(c1cc(F)cc(Cl)c1)c1ncc(-c2cccc(C(F)(F)F)c2)[nH]1 (stereo not drawn),Potency,[1],inactive
same,activation,[2],"-1.66% [at 17.1 µM, percent relative to cAMP agonist control]"
same,Potency,[3],inactive
same,"activity change, negative = inhibition",[4],-12% [at 30.8 µM]
same,activation,[5],19.7% [at 30.8 µM]
